A short description of this assay: HT29 colon tumor cell growth inhibition, primary screen, imaging, high content imaging, 48 h, CellTiter-Glo (AID 771).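 On condensed nuclei: condensed means Hoechst nuclear area under control median minus 1.5 SD.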 Particulars: HCS imaging cell count, at 10 µM, stronger effect = higher value; for condensed nuclei: measured here: percent cells with condensed nuclei. (In general: In ATP-based viability assays light output follows the ATP content of the culture.)
Setting [1] is: measured here: ATP CellTiter-Glo viability inhibition.

From PubChem BioAssay AID771 (SRMLSC, 2007) come the findings set out here.

Out of some 3,300 compounds screened, about 55 (2%) were called active.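 How the source made its calls: active means growth inhibition above 90%, meaning viable cell count by imaging cut by more than 90% versus vehicle controls; inactive means growth inhibition below 90%.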 The list comes from a sample in which actives are over-represented; it also holds similar structures and randomly drawn compounds.

On to `c1ccc2c(c1)[nH]c1cnccc12`, for which the growth inhibition is -8.76% (inactive) and the condensed nuclei came out at 2.05%.

For the compound `Cc1c2ccncc2c(C)c2c1[nH]c1ccccc12`, the growth inhibition was 97% (active) and the condensed nuclei is 22.4%.

As to `CC1(C)CC(=O)C(C=NCCN2CCN(C(=O)Cc3ccc(F)cc3)CC2)=C(O)C1`, the growth inhibition is 44.1% (inactive) and the condensed nuclei turned out to be 1.29%. The growth inhibition under setting [1] was 0.25%.

As to `CC1(c2ccccc2)NCCN2C(=O)CSC21` (stereo not given), the growth inhibition is -10.3% (inactive) and the condensed nuclei is 1.47%. In addition, the growth inhibition under setting [1] is -1.15%.

Regarding `COc1ccccc1-n1c(O)c(C=NCCCn2ccnc2)c(=O)[nH]c1=O`, the growth inhibition is -20.9% (inactive) and the condensed nuclei is 3.63%. Further, under setting [1], the growth inhibition is 8.58%.

On to `Nc1c(C(=O)NCc2ccco2)c2nc3ccccc3nc2n1Cc1ccc(F)cc1`, for which the growth inhibition was 34.1% (inactive) and the condensed nuclei came to 1.57%. Further, under setting [1], the growth inhibition came to 32.2%.

For the compound `CC[C@@H](CO)NC(=O)[C@@H]1C=C2c3cccc4c3c(cn4C)C[C@H]2N(C)C1`, the growth inhibition was 12.4% (inactive) and the condensed nuclei came to 0.97%.

Consider `Nc1c(C(=O)NCc2ccco2)c2nc3ccccc3nc2n1CCN1CCCCC1`, for which the growth inhibition is 96.7% (active) and the condensed nuclei was found to be 15.6%. Moreover, the growth inhibition under setting [1] stood at 86.4%.

`CC(C)[C@@]1(NC(=O)[C@@H]2C[C@@H]3c4cccc5[nH]cc(c45)C[C@H]3N(C)C2)O[C@@]2(O)[C@@H]3CCCN3C(=O)[C@H](Cc3ccccc3)N2C1=O`: the growth inhibition was 88.7% (inactive) and the condensed nuclei amounted to 10.3%.

Take `O=C(Nc1ccncc1)c1c(O)c2ccccc2n(Cc2ccccc2)c1=O`: the growth inhibition was -29.4% (inactive) and the condensed nuclei stood at 1.56%. Further, the growth inhibition under setting [1] was -27.2%.

As to `Cc1ccc(C)c(C2(O)CC(C)N(C)CC2C)c1` (stereo not given), the growth inhibition was -0.27% (inactive) and the condensed nuclei turned out to be 2.34%. The growth inhibition under setting [1] came out at 1.07%.

Consider `CCOC(=O)[C@@]1(C#N)[C@@H]2C=CC(C(N)=O)=CN2[C@@H](C(N)=O)[C@@H]1c1cccc(Cl)c1`, for which the growth inhibition was 1.36% (inactive) and the condensed nuclei came to 1.63%. The growth inhibition under setting [1] is -5.1%.

Take `CCOc1ccc(-n2c(O)c(C=NCCN3CCNCC3)c(=O)[nH]c2=O)cc1`: the growth inhibition was 46.2% (inactive) and the condensed nuclei worked out at 2.45%. Moreover, under setting [1], the growth inhibition is -8.84%.

`CN1C[C@H](CNC(=O)OCc2ccccc2)C[C@@H]2c3cccc4c3c(cn4C)C[C@H]21`: the growth inhibition was 93.2% (active) and the condensed nuclei is 18.1%.

Turning to `COCCOC(=O)c1c(N)n(Cc2ccco2)c2nc3ccccc3nc12`, the growth inhibition was -45.9% (inactive) and the condensed nuclei worked out at 3.74%. The growth inhibition under setting [1] was -19.7%.
